PriA SSB inh – K. pneumoniae PriA-SSBct interaction inhibition; AlphaScreen SSBct-PriA binding, biotinylated peptide; inhibition, % at 33 µM; 430,000 compounds, 0.6% hits; AID 1272365; in the data active = inhibition mostly above about 37%, no sharp cut-off; inactive = mostly below about 20%
Mtb hypoxia rep – Mtb hypoxia fluorescent reporter inhibition. M. tuberculosis hypoxia-regulated fluorescent reporter, fluorescence. fluorescence inhibition, % (test concentration not listed). 300,000 compounds, 0.1% hits. AID 1159583; in the data active = fluorescence inhibition mostly above about 23%, no sharp cut-off; inactive = mostly below about 17%
ugtP null kill – kills S. aureus RN4220 lacking UgtP | S. aureus RN4220 ugtP deletion, OD600 growth, 16 h | growth inhibition, % (test concentration not listed) | 330,000 compounds, 0.54% hits | AID 1259309; in the data active = growth inhibition above about 68%
Sa RN4220 lethal – S. aureus RN4220 growth inhibition. 330,000 compounds, 0.33% hits. inhibition, % (no concentration beside the values). OD600, 16 h. AID 1259311; in the data active = inhibition above about 85%
Each line names hits and unclear results; the compound was inactive in the other large screens. Sampled rows, rich in hits. Any-hit rate of the full collection: about 1.1%.

CC1CCC(C(C)C)C(OP(=O)(NCc2ccccc2)OC2CC(C)CCC2C(C)C)C1 (configuration not stated)	none (no result: Mtb hypoxia rep, ugtP null kill, Sa RN4220 lethal)
COc1ccccc1OCC(=O)NN=Cc1cccc2cccnc12	none
CC1CCN(C(=O)c2[nH]cnc2C(=O)N[C@@H](C)C(=O)OCc2ccccc2)CC1	PriA SSB inh 44 (no result: Mtb hypoxia rep, ugtP null kill, Sa RN4220 lethal)
Cc1ccc2nc(NN=Cc3ccc([N+](=O)[O-])o3)nc(-c3ccccc3)c2c1	ugtP null kill 100, Sa RN4220 lethal 99 (no result: Mtb hypoxia rep)
CC(=O)Nc1ccc2c(c1)OCCOCCOc1cc(NC(C)=O)ccc1OCCO2	none
Cc1[nH][nH]c(=O)c1C(c1c(C)[nH][nH]c1=O)c1cn(C)c2ccccc12	none
CC(=O)N(N=Cc1ccc([N+](=O)[O-])o1)c1nc2ccccc2c(=O)n1-c1ccccc1	none (no result: PriA SSB inh)
Cc1cc(=O)[nH]c(-n2nc(C)cc2NC(=O)C(=O)c2c[nH]c3ccccc23)n1	none (no result: Mtb hypoxia rep, ugtP null kill, Sa RN4220 lethal)
CC(=O)C(=Nc1ccccc1Cl)NNc1ccc(Cl)cc1	PriA SSB inh 50
COc1ccc(OCc2noc(CNC(=O)Cc3sc(C)nc3C)n2)cc1	none (no result: Mtb hypoxia rep, ugtP null kill, Sa RN4220 lethal)
CCCC1OC(c2cc3c(cc2Cl)OCO3)OCC1CC (configuration not stated)	ugtP null kill 85
Cn1cnc([N+](=O)[O-])c1S(=O)(=O)Oc1cccc2ccccc12	ugtP null kill 91 (not shown: Mtb hypoxia rep)
O=C(Nc1ccccc1)Nc1ccno1	Mtb hypoxia rep 95
S=C(NCc1ccc(Cl)cc1)Nc1ccc(Cl)cc1Cl	none
O=C(N/N=C/c1cccc2cccnc12)c1ccccc1O	PriA SSB inh active (no result: Mtb hypoxia rep, ugtP null kill, Sa RN4220 lethal)
Cc1cnnn1-c1ccc(C(=O)Nc2ccc(Cl)cc2Cl)cc1	none (no result: Mtb hypoxia rep, ugtP null kill, Sa RN4220 lethal)
O=c1[nH]c2ccc(Br)cc2c(-c2ccccc2)c1N1CCOCC1	none
CCOc1cc(CNCCO)cc(Br)c1OCc1ccc(Cl)cc1Cl	ugtP null kill 98, Sa RN4220 lethal 100
Cc1cc(C)cc(C(=O)Nc2ccc(-c3ccc4nnc(-c5ccccn5)n4n3)cc2)c1	PriA SSB inh 67 (no result: Mtb hypoxia rep, ugtP null kill, Sa RN4220 lethal)
Cc1[nH][nH]c(=O)c1C(c1c(C)[nH][nH]c1=O)c1cn(Cc2cccc3ccccc23)c2ccccc12	ugtP null kill 94 (no result: Mtb hypoxia rep)
O=C(Cc1cccs1)Nc1ccccc1Cc1nc(-c2cccnc2)no1	none (no result: Mtb hypoxia rep, ugtP null kill, Sa RN4220 lethal)
O=C(Nc1nc2c(s1)CN(S(=O)(=O)C1CC1)CC2)c1cc(-c2cccs2)[nH]n1	none (no result: Mtb hypoxia rep, ugtP null kill, Sa RN4220 lethal)
O=C(NC[C@@](O)(c1cccs1)C1CC1)C(=O)Nc1ccc2c(c1)OCCO2	none (no result: Mtb hypoxia rep, ugtP null kill, Sa RN4220 lethal)
CC(=NC1CCS(=O)(=O)C1)c1c(O)cc(C)oc1=O (configuration not stated)	none (no result: Mtb hypoxia rep, ugtP null kill, Sa RN4220 lethal)
CCOc1ccc(N(CC(=O)NCCc2ccccc2)C(=O)CCC(=O)Nc2cc(C)ccn2)cc1	PriA SSB inh 104
C/C(=N/NC(=S)NCCc1ccccc1)c1ccco1	PriA SSB inh 62 (no result: Mtb hypoxia rep, ugtP null kill, Sa RN4220 lethal)
COc1ccc(-c2cc(C(F)(F)F)nc(N3CCCCCC3)n2)cc1	ugtP null kill 95
COc1ccc2nc(N3CCC(O)CC3)c(C#N)cc2c1	none (no result: Mtb hypoxia rep)
O=C1CN(C(=O)COC(=O)c2ccc(Cl)cc2)c2ccccc2N1	none
Cc1ccc2sc(NNC(=O)c3c(F)cccc3F)nc2c1C	none (no result: Mtb hypoxia rep, ugtP null kill, Sa RN4220 lethal)
CCOc1ccc(C(=O)NN=Cc2cccc3cccnc23)cc1	PriA SSB inh 89 (no result: Mtb hypoxia rep)
O=C(NN=Cc1ccc([N+](=O)[O-])o1)c1cn(-c2ccccc2)nc1-c1ccc(Cl)cc1	ugtP null kill 99, Sa RN4220 lethal 99
O=C(Nc1ccccc1)Nc1ccncc1	none
Cc1cc(C)cc(OCC(=O)N2N=C(C(F)(F)F)CC2(O)C(C)(C)C)c1 (configuration not stated)	PriA SSB inh 49 (no result: Mtb hypoxia rep)
O=C(NCc1cccs1)c1ccc(S(=O)(=O)N2CCOCC2)o1	none (no result: Mtb hypoxia rep, ugtP null kill, Sa RN4220 lethal)
Cc1cccc(CS(=O)(=O)N2CCC(Cn3cccn3)CC2)c1	none (no result: Mtb hypoxia rep, ugtP null kill, Sa RN4220 lethal)
COc1ccc2nc(N3CCC(C)CC3)c(C#N)cc2c1	ugtP null kill 89
COc1ccc(CCNC(=O)Cn2nc(-c3ccco3)ccc2=O)cc1	none (no result: Mtb hypoxia rep, ugtP null kill, Sa RN4220 lethal)
O=C(N/N=C/c1cccc2nccnc12)c1ccncc1	PriA SSB inh active (no result: Mtb hypoxia rep, ugtP null kill, Sa RN4220 lethal)
Nc1ccc2c(c1)Nc1ccccc1CC2	PriA SSB inh 58
CC(=NNC(=S)NCCc1ccccc1)c1ccc(Cl)cc1Cl	ugtP null kill 90
COc1cccc(OC)c1C(=O)Nc1cc2ccccc2cc1NC(=O)c1c(OC)cccc1OC	none (no result: Mtb hypoxia rep, ugtP null kill, Sa RN4220 lethal)
O=[N+]([O-])c1cc(S(=O)(=O)c2ccc(N3CCCCC3)c([N+](=O)[O-])c2)ccc1N1CCCCC1	PriA SSB inh 42
Cc1ccc2c(C)c(C(=O)N3CCN(c4ncccn4)CC3)oc2c1C	PriA SSB inh 85
Cc1cccc(C)c1NC(=O)CNC(=O)Cc1ccccc1[N+](=O)[O-]	none
O=C(Nc1ccc(-c2ccc3nnc(-c4ccncc4)n3n2)cc1)c1cccnc1Cl	none (no result: Mtb hypoxia rep, ugtP null kill, Sa RN4220 lethal)
O=C(c1ccc(O)c(Br)c1)c1cc(Br)ccc1O	ugtP null kill 84
c1ccc(-c2cn(C[C@H]3CC[C@@H]([C@@H]4CC[C@H](Cn5cc(-c6ccccn6)nn5)O4)O3)nn2)nc1	PriA SSB inh 101 (no result: Mtb hypoxia rep, ugtP null kill, Sa RN4220 lethal)
Cc1cc(C(F)(F)F)nc(CCNC(=O)C2COc3ccccc3O2)n1 (configuration not stated)	none (no result: Mtb hypoxia rep, ugtP null kill, Sa RN4220 lethal)
COc1ccc(NC(=O)CSc2ccc(F)cc2)c([N+](=O)[O-])c1	PriA SSB inh 65 (no result: Mtb hypoxia rep, ugtP null kill, Sa RN4220 lethal)
Cc1ccc(-n2ncc3c(=O)n(Cc4c(F)cccc4Cl)cnc32)cc1	none (no result: Mtb hypoxia rep, ugtP null kill, Sa RN4220 lethal)
S=C(NCCc1ccc(Cl)cc1)Nc1ccc(Cl)cc1Cl	ugtP null kill 99, Sa RN4220 lethal 100
CN(C)c1ccc(CCNC(=O)C(=O)NCc2ccccc2)cc1	none (no result: Mtb hypoxia rep, ugtP null kill, Sa RN4220 lethal)
N#Cc1cccc(C(=O)NCC2Cc3ccccc3CO2)c1 (configuration not stated)	none (no result: Mtb hypoxia rep, ugtP null kill, Sa RN4220 lethal)
CCOC(=O)C1CCN(C(=O)c2csc(Nc3ccc(OC(F)(F)F)cc3)n2)CC1	none (no result: Mtb hypoxia rep, ugtP null kill, Sa RN4220 lethal)
COc1ccc2oc(C(=O)N3CCN(c4ncccn4)CC3)c(C)c2c1	none
Fc1cccc(CON=Cc2c(-c3ccccc3)nc3ccc(Cl)cn23)c1	Mtb hypoxia rep 38
CC1(C(=O)NN=Cc2ccc([N+](=O)[O-])o2)CC1(Br)Br (configuration not stated)	ugtP null kill 89
O=C(N/N=C/c1cccc2nccnc12)c1ccccc1O	none (no result: Mtb hypoxia rep, ugtP null kill, Sa RN4220 lethal)
Cc1cccc([N+](=O)[O-])c1NC(=O)CN(Cc1ccccc1)Cc1ccccc1	ugtP null kill 99
COc1ccc(C(=O)NN=Cc2cccc3cccnc23)cc1	PriA SSB inh 80
COc1ccc(C2CCCN2CCNC(=O)Nc2ccccc2)cc1 (configuration not stated)	none (no result: Mtb hypoxia rep, ugtP null kill, Sa RN4220 lethal)
O=[N+]([O-])c1cccc(-c2csc(NN=Cc3cccc(O)c3)n2)c1	ugtP null kill 94
CS(=O)(=O)c1ccc(N2CCC(Cc3ccccc3)CC2)c([N+](=O)[O-])c1	PriA SSB inh 41 (no result: Mtb hypoxia rep, ugtP null kill, Sa RN4220 lethal)
CCOc1cc(CNCc2ccncc2)cc(Br)c1OCc1ccccc1F	ugtP null kill 92
CC(C)C(=O)N1CCc2ccc(NC(=O)c3ccc(Cl)c(Cl)c3)cc2C1	none (no result: Mtb hypoxia rep, ugtP null kill, Sa RN4220 lethal)
O=C1CN(C(=O)COC(=O)c2c(F)cccc2Cl)c2ccccc2N1	Mtb hypoxia rep 30
O=[N+]([O-])c1ccc(N2CCCNCC2)c2ncccc12	none (no result: Mtb hypoxia rep, ugtP null kill, Sa RN4220 lethal)
Cc1ccn2c(C=NOCc3cccc(F)c3)c(-c3ccc(Cl)cc3)nc2c1	none (no result: Mtb hypoxia rep)

Bioassay records (PubChem BioAssay)
